Results: PubChem BioAssay (NCI)
This is part of a sample that, as a whole, favours compounds with a hit. Of some 79,000 tested, about 15% had one in any assay. Values without a mark were called inactive. Calls of active or inactive are those of the source. Cut-off read from the data, not from the text of the source: active = growth inhibition above about 70%; inactive = the rest.

Experiments:
[1] = NCI Yeast Anticancer Drug Screen. Data for the rad50 strain (AID 155);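 note: 0% = growth of vehicle-only cultures of the same strain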; conditions: S. cerevisiae rad50 strain growth inhibition, stronger effect = higher value
Summary of the method: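 Yeast carrying a defined DNA repair defect were exposed to test compounds, and growth was compared with vehicle-treated controls to give percent inhibition.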

[2] = NCI Yeast Anticancer Drug Screen. Data for the mec2-1 strain (AID 157); conditions: S. cerevisiae mec2-1 strain, stronger effect = higher value
Summary of the method: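 Strain: mec2-1 (DNA repair/cell cycle alteration). Compound exposure, then growth measured; inhibition expressed relative to vehicle.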

[3] = NCI Yeast Anticancer Drug Screen. Data for the sgs1 mgt1 strain (AID 161);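 note: 0% = growth of cultures given vehicle only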; conditions: S. cerevisiae sgs1 mgt1 strain, stronger effect = higher value
Summary of the method: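 Test agents were incubated with a DNA-repair-mutant yeast strain. Growth was then read and compared against vehicle-treated controls.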

[4] = NCI Yeast Anticancer Drug Screen. Data for the cln2 rad14 strain (AID 165);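 note: 0% = growth equal to vehicle treated cultures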; conditions: S. cerevisiae cln2 rad14 strain, stronger effect = higher value
Summary of the method: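 Compounds are applied to the cln2 rad14 yeast strain, and growth is then compared with that of vehicle-treated cultures to give inhibition.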

[5] = NCI Yeast Anticancer Drug Screen. Data for the bub3 strain (AID 167); conditions: S. cerevisiae bub3 mutant strain, stronger effect = higher value
Summary of the method: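 Compounds were applied to a genetically altered yeast strain carrying a cell-cycle control defect. Growth inhibition was scored against vehicle-treated controls.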

[6] = NCI Yeast Anticancer Drug Screen. Data for the mlh1 rad18 strain (AID 175); conditions: S. cerevisiae mlh1 rad18 strain growth inhibition, stronger effect = higher value
Summary of the method: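 Read-out is yeast growth inhibition, calculated against vehicle-only controls. The compound was applied to a strain engineered with DNA damage repair alterations.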

[7] = at 5.0 µM (retest, dose inferred, filed as 0.5)
[8] = at 50.0 µM (retest, dose inferred, filed as 5.0)

SMILES | growth inhibition [1, 7] | growth inhibition [1, 8] | growth inhibition ([1]; at 50.0 µM) | growth inhibition [2, 7] | growth inhibition [2, 8] | growth inhibition ([2]; at 50.0 µM) | growth inhibition [3, 7] | growth inhibition [3, 8] | growth inhibition ([3]; at 50.0 µM) | growth inhibition [4, 7] | growth inhibition [4, 8] | growth inhibition ([4]; at 50.0 µM) | growth inhibition [5, 7] | growth inhibition [5, 8] | growth inhibition ([5]; at 50.0 µM) | growth inhibition [6, 7] | growth inhibition [6, 8] | growth inhibition ([6]; at 50.0 µM)
O=C1C=C(Cl)C(=O)C2=C1CCCC2 | 10% | 89% (active) | 95.2% (active) | 11% | 98% (active) | 70.8% (active) | 8% | 98% (active) | 61.1% | -1% | 48% | 59.2% | 1% | 98% (active) | 99.2% (active) | 20% | 98% (active) | 93.9% (active)
C=CCOC(=O)CC(O)C(=O)OCC=C (configuration not stated) | -5% | 7% | 0.95% | 4% | -2% | -12.7% | -1% | 3% | -29.6% | 1% | -9% | 13.8% | 0% | -8% | 7.85% | -5% | 13% | -2.45%
O=C(/C(=N/O)[n+]1ccccc1)c1ccccc1 | -4% | 69% | 73.2% (active) | -3% | 60% | 26.8% | -9% | 33% | 41.7% | -6% | -7% | -10.8% | -1% | 94% (active) | 41.8% | 4% | 53% | 78.5% (active)
Nc1nn2c(C(Br)Br)cc(C(Br)Br)nc2c1[N+](=O)[O-] | 100% (active) | 100% (active) | 99.5% (active) | 100% (active) | 100% (active) | 99.5% (active) | 100% (active) | 100% (active) | 99.5% (active) | 99% (active) | 99% (active) | 99.4% (active) | 100% (active) | 100% (active) | 99.5% (active) | 100% (active) | 100% (active) | 99.5% (active)
COC(=O)Cn1/c(=N\N=C(/C)c2ccc(C)cc2)sc2ccccc21 | -13% | 7% | 35% | -2% | -2% | 26.7% | -10% | 28% | 40.4% | -10% | 16% | 15.3% | -11% | 11% | 35.9% | -20% | 36% | 40.6%
Cc1ccc(S(=O)(=O)N/N=C/c2oc(-c3cccc([N+](=O)[O-])c3)c(-c3cccc([N+](=O)[O-])c3)c2[N+](=O)[O-])cc1 | 56% | 56% | 86.7% (active) | 17% | 17% | 92.7% (active) | 50% | 50% | 92.1% (active) | 27% | 27% | 91.7% (active) | 31% | 31% | 87.9% (active) | 57% | 57% | 89.7% (active)
O=C1C(c2ccc([N+](=O)[O-])cc2)=C(Cl)C(=O)c2c(O)cccc21 | -30% | -22% | 71.2% (active) | -3% | -9% | 45.1% | 0% | -19% | 27.8% | 8% | 0% | 1% | 3% | -37% | 69.2% | -14% | 0% | 45.4%
COc1ccc(-c2cc(-c3ccco3)c(C#N)c(=S)n2C2OC(CO)C(O)C(O)C2O)cc1 (configuration not stated) | -8% | 1% | 5.1% | 3% | -12% | 4.3% | -1% | -3% | -15.2% | 15% | 16% | 30.1% | 2% | 7% | -3% | 10% | 20% | 4.1%
CCCCCCCCCCCCCCCCCCNCCCCCCCCCCCCCCCC | 6% | 3% | 52.7% | -1% | 8% | 38.5% | 5% | 0% | 49.9% | -1% | 2% | 75% (active) | -5% | 3% | 69.2% | 4% | 6% | 45.8%
COc1ccc2nc(N/N=C/c3ccccn3)cc(C)c2c1 | 10% | 56% | 98.7% (active) | -3% | 62% | 98.1% (active) | 0% | 57% | 99.2% (active) | 3% | 40% | 96.5% (active) | 4% | 58% | 98.3% (active) | 19% | 75% (active) | 99% (active)
C1=NC2c3ccccc3Cc3cccc1c32 (configuration not stated) | -20% | 94% (active) | 95.4% (active) | -3% | 97% (active) | 95.8% (active) | 7% | 97% (active) | 95.3% (active) | -28% | 96% (active) | 93.6% (active) | 2% | 97% (active) | 93.3% (active) | -13% | 97% (active) | 94.3% (active)
CC(=O)c1c(-c2ccc(Cl)cc2)c(-c2ccc(Cl)cc2)nn(CCO)c1=O | 12% | 86% (active) | 97.8% (active) | 4% | 76% (active) | 97.9% (active) | 2% | 89% (active) | 98.2% (active) | 3% | 78% (active) | 89.3% (active) | 4% | 78% (active) | 92.1% (active) | 4% | 80% (active) | 97.8% (active)
CSCS(=O)C[C@H](CO)NC(=O)/C=C/c1c(C)[nH]c(=O)[nH]c1=O (some centres not stated) | 26% | 98% (active) | 84.5% (active) | 26% | 86% (active) | 78.6% (active) | 25% | 98% (active) | 83% (active) | 32% | 95% (active) | 62.7% | 5% | 98% (active) | 88.7% (active) | 25% | 98% (active) | 85.1% (active)
COC(=O)CS(=O)(=O)CCS(=O)(=O)CC(=O)OC | -4% | 3% | -0.4% | -2% | 8% | 11.9% | -1% | 14% | 4.65% | -1% | 1% | -1.25% | -1% | 15% | 60.1% | -3% | 11% | 20.4%
CC(=O)OCCC1=CCC2CC1C2(C)C (configuration not stated) | -2% | 2% | -22.6% | -40% | 4% | 7.2% | -3% | 4% | -12.8% | -6% | -7% | 23.4% | -10% | -5% | -16.2% | -3% | 3% | -10.7%
O=C1C=CC(=O)N1c1ccccc1 (tested in a mixture with another compound) | 0% | 20% | 91% (active) | -1% | 32% | 92.8% (active) | 0% | 39% | 94.4% (active) | -3% | 34% | 93.8% (active) | -15% | 77% (active) | 95.2% (active) | -1% | 22% | 77.2% (active)
CC/C(=N\O)c1ccc2cc(Br)c3ccccc3c2c1 | 5% | 89% (active) | 98.7% (active) | -2% | 89% (active) | 98.9% (active) | 10% | 88% (active) | 98.7% (active) | -10% | 84% (active) | 96.8% (active) | -4% | 87% (active) | 98.8% (active) | 5% | 88% (active) | 98.6% (active)
O=C1NN=C(c2ccc(Cl)cc2)CC1C1C(=O)N(c2ccccc2)N=C1c1ccccc1 (configuration not stated) | 96% (active) | 96% (active) | 98.5% (active) | 96% (active) | 98% (active) | 98.9% (active) | 95% (active) | 98% (active) | 99.3% (active) | 88% (active) | 97% (active) | 96.3% (active) | 97% (active) | 95% (active) | 97.8% (active) | 97% (active) | 96% (active) | 98.3% (active)
c1cc[c]([Ge]([O]c2cccc3cccnc23)([c]2ccccc2)[c]2ccccc2)cc1 | 10% | 10% | 73% (active) | 7% | 7% | 67% | -3% | -3% | 67.5% | 6% | 6% | 45.5% | 7% | 7% | 72.2% (active) | 10% | 10% | 74% (active)
